HTT ATP protect – cytoprotection in Huntington HTT-Q103 PC12 cell model. PC12 HTT-Q103 induced, cytoprotection, ATP luminescence, 40 h. Potency, µM (top dose mostly 56.4 µM), hits mostly activators. hit rate 0.14% among 230,000. AID 1471; also: nearly all actives have a fitted effect of over 45% in size
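Rat PC12, Q103 Htt exon1-GFP fusion, ecdysone promoter; tebufenozide inducer 100 nM final; compound titration; qHTS, 1500 cells/well; ATPlite luminescent read.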
JMJD2E inh – inhibitors of human JMJD2E histone demethylase | B2RXH2 | JMJD2E catalytic domain, FDH-coupled NADH fluorescence (FDH is formaldehyde dehydrogenase) | Potency, µM (top dose mostly 57.1 µM), usual class: inhibitors | hit rate 1.6% among 230,000; active = well fitted inhibition curve with a large enough effect, not every such curve was filed as active; inconclusive = small, poorly fitted or top-dose-only effect, or another doubt; inactive = no such curve, though single readings can be large or run the other way; also: nearly all actives have a fitted effect of over 50% in size
CBFb-RUNX1 inh – inhibitors of human CBF-beta and RUNX1 interaction; Q01196+Q13951; AlphaScreen CBFb-His/RUNX1-biotin binding, biochemical; Potency, µM (top dose mostly 59.8 µM), hits mostly inhibitors; 230,000 tested, under 10 active; AID 1477
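Interaction loss through any mechanism counts as activity. Pre-formed complex of His-CBF-beta and biotin-RUNX1 (30 nM apiece) is incubated with compound 15 min, then with 50 ng nickel and 50 ng streptavidin beads for 90 min before AlphaScreen detection.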
HTT aggregate – inhibitors of mutant huntingtin aggregate formation in PC12 cells. PC12 HttQ103-GFP aggregates, Acumen cytometry, 40 h. Potency, µM (top dose mostly 46.1 µM), most hits filed as inhibitors. AID 1688. hit rate 1.1% among 220,000; also: nearly all actives have a fitted effect of over 60% in size
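Steps: seed 1500 PC12 HTTQ103-GFP cells/well; add tebufenozide, 100 nM final; add compound titration; add ATPLite reagent; quantify GFP aggregates by laser scanning cytometry.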
HPGD block – blocks human HPGD enzyme activity; P15428; purified HPGD, NADH fluorescence kinetic, PGE2 substrate; Potency, µM, most hits filed as inhibitors; hit rate 4.3% among 150,000; active = well fitted inhibition curve with a large enough effect, not every such curve was filed as active; inconclusive = small, poorly fitted or top-dose-only effect, or another doubt; inactive = no such curve, though single readings can be large or run the other way
Target sequence (P15428 whole entry, looked up): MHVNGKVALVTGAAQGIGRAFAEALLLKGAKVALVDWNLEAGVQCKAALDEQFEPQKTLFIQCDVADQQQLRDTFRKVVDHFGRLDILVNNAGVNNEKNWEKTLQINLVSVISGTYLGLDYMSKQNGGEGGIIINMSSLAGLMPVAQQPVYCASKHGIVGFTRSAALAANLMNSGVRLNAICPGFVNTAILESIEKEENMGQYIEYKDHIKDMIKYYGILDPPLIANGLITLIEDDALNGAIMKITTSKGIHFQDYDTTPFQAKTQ
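NADH formation kinetics: reaction with 30 uM PGE2 and 1 mM NAD+ (final), 20 nM enzyme, Tris-HCl pH 8 with Tween 20, after 15 min compound preincubation at room temperature. Fluorescence change, last versus first of five reads.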
ALDH1A1 block – inhibitors of human aldehyde dehydrogenase 1A1; P00352; Purified ALDH1A1, NADH fluorescence, propionaldehyde substrate; Potency, µM (top dose mostly 75.3 µM), actives largely listed as inhibitors; hit rate 7.3% among 220,000; active = well fitted inhibition curve with a large enough effect, not every such curve was filed as active; inconclusive = small, poorly fitted or top-dose-only effect, or another doubt; inactive = no such curve, though single readings can be large or run the other way
Target sequence (P00352 whole entry, looked up): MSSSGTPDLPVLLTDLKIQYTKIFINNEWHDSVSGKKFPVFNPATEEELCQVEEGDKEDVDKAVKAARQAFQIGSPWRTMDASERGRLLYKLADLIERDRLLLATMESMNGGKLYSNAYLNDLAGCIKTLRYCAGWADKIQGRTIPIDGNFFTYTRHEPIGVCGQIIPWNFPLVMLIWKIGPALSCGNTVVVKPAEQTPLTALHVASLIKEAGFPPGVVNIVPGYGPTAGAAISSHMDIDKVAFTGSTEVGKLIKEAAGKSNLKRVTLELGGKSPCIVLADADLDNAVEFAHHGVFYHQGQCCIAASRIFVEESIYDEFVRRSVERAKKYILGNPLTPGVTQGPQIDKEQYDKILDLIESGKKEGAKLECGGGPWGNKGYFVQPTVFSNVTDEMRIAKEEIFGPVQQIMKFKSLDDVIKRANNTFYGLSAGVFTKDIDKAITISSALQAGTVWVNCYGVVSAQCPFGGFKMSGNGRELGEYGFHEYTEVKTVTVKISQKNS
Each line names hits and unclear results; the compound was inactive in the other large screens. A selection: hits, their analogues and other compounds. The true share with any hit is near 9.8%. Unless noted, calls follow the shape of the dose curve; as a rule, active = well fitted curve in the direction sought with a large enough effect; inconclusive = small, poorly fitted or top-dose-only effect, or another doubt; inactive = no such curve, though single readings can be large; an effect the other way counts as inactive or inconclusive.

Cc1cc(-c2nn(-c3ccccc3F)cc2CN2CCN(c3ccccn3)CC2)c(C)s1	JMJD2E inh inconclusive (no result: HPGD block)
OC[C@H]1OC(O)[C@@H](O)[C@@H](O)[C@H]1O (stereo partly specified)	none (no result: HTT ATP protect, JMJD2E inh, HTT aggregate, HPGD block, ALDH1A1 block)
CC(=O)N1CCc2cc(S(=O)(=O)N3CCOCC3)ccc21	none
O=C1CCCC/C1=N\Nc1ccc(C2CCCCC2)cc1	none (no result: HPGD block, ALDH1A1 block)
CS(=O)c1nc(-c2ccc(Br)cc2)cc(-c2ccccc2)c1C#N (stereo unspecified)	HTT aggregate inconclusive, ALDH1A1 block 13µM
Cc1nc(NC(=O)c2cccs2)ccc1Br	none (no result: HPGD block)
O=C1c2ccc(O)c(O)c2C(=O)c2c(O)ccc(O)c21	JMJD2E inh 3.5µM, HPGD block 11µM, ALDH1A1 block inconclusive (no result: CBFb-RUNX1 inh, HTT aggregate)
C=CCSc1nc2ccccc2c(=O)n1Cc1ccco1	none (no result: JMJD2E inh, CBFb-RUNX1 inh, HTT aggregate)
CC1(C)CC(=O)C(C=Nc2cccnc2/N=C/C2=C(O)CC(C)(C)CC2=O)=C(O)C1	ALDH1A1 block 2.2µM (no result: HPGD block)
COc1ccc2c(C#N)c3ccccn3c2c1	JMJD2E inh inconclusive, CBFb-RUNX1 inh inconclusive, HTT aggregate inconclusive (no result: HPGD block)
CCc1nn(CC(=O)Nc2cc(C)ccc2C)c(=N)s1	none (no result: HPGD block)
CCC1CCCCN1C(=O)CSc1nc(N)cc(N)n1 (stereo unspecified)	ALDH1A1 block 8.9µM (no result: HPGD block)
COc1cc(C=NCC2OCCc3ccccc32)cc(OC)c1 (stereo unspecified)	ALDH1A1 block 22µM
Cc1cc(=O)[nH]c(N/N=C/C2=C(N3CCOCC3)C(=C\c3ccc(Cl)cc3)/CC2)n1	JMJD2E inh 28µM, ALDH1A1 block 11µM
S=C(S)O[C@@H]1C[C@@H]2C[C@H]1[C@@H]1CCC[C@H]21	HTT ATP protect inconclusive (no result: CBFb-RUNX1 inh, HTT aggregate)
CCC(SC1=N/C(=C/c2ccccc2)C(=O)N1c1ccccc1)C(=O)Nc1cc(C)on1 (stereo unspecified)	JMJD2E inh inconclusive, HPGD block inconclusive, ALDH1A1 block 18µM
OCCC1CN(Cc2cn[nH]c2C2CCCCC2)CCN1C1CCCC1 (stereo unspecified)	none (no result: HPGD block)
COc1cc(NS(=O)(=O)c2ccc(NC(=S)NC(=O)c3sc4ccccc4c3Cl)cc2)nc(OC)n1	HPGD block 25.1µM, ALDH1A1 block 11.2µM
O=C(N=C1c2ccccc2CN1c1ccc(F)cc1)c1ccc(Cl)nc1	ALDH1A1 block 28µM
N#Cc1nc(-c2ccco2)oc1NCc1ccccc1Cl	JMJD2E inh inconclusive (no result: HPGD block, ALDH1A1 block)
Cc1ccccc1-c1nsc(SCC(=O)NCc2ccc3c(c2)OCO3)n1	ALDH1A1 block 22µM
Cc1ccc(C=C2C(=O)c3ccccc3C2=O)o1	CBFb-RUNX1 inh inconclusive
O=C(C(=O)N1CCCC1CO)N1CCCC1CO (stereo unspecified)	none (no result: HPGD block)
CCc1ccc(N/C(N)=N/c2nc(CSc3ncccn3)cc(=O)[nH]2)cc1	none (no result: HPGD block)
O=C(Nc1ccc(Cl)cc1)Nc1cc(S(=O)(=O)N2CCOCC2)ccc1N1CCCC1	HPGD block inconclusive, ALDH1A1 block inconclusive
CC(C)(C)NC(=O)[C@@H]1C[C@H]2CCCC[C@@H]2CN1C[C@H](O)[C@H](Cc1ccccc1)NC(=O)[C@@H](CC(N)=O)NC(=O)c1ccc2ccccc2n1	none (no result: HTT aggregate)
S=c1[nH]nc(-c2ccco2)n1/N=C/c1ccc(Cl)cc1Cl	HPGD block 2.24µM, ALDH1A1 block inconclusive
CCCCOc1cccc(C(=O)NC(=S)Nc2cccnc2)c1	ALDH1A1 block 25µM
N#C/C(=C/c1ccc(Br)s1)C(=O)NCCc1c[nH]c2ccccc12	none
Cc1[nH]nc(SCC(=O)NCCc2ccccc2)c1[N+](=O)[O-]	none (no result: HPGD block)
O=[N+]([O-])c1cc(/C=N\Nc2nc(-c3ccccc3)cs2)ccc1O	CBFb-RUNX1 inh inconclusive, ALDH1A1 block 11µM (no result: HPGD block)
C[C@@H]1OC(O[C@H]2[C@H](Oc3cc(O)c4c(=O)c(O)c(-c5ccc(O)cc5)oc4c3)O[C@H](CO)[C@@H](O)[C@@H]2O)[C@H](O)[C@H](O)[C@H]1O (stereo partly specified)	none (no result: HTT ATP protect, JMJD2E inh, HTT aggregate, HPGD block, ALDH1A1 block)
COC(=O)CN1C(=O)C2(OCCCO2)c2ccccc21	none
Cc1nn(-c2cccc(Cl)c2)c2c1C(c1ccncc1)C(C#N)=C(N)O2 (stereo unspecified)	JMJD2E inh inconclusive, CBFb-RUNX1 inh inconclusive, HTT aggregate inconclusive, ALDH1A1 block 10µM
CC(=O)N1CCC(=NNc2nc3ccccc3s2)CC1	none (no result: HPGD block)
CC[N+](CC)(CC=C(C)C)CC(=O)OC	none (no result: HPGD block)
CCSC1=C(C#N)C(c2ccccc2Cl)C(C(=O)c2cccs2)C(O)(C(F)(F)F)N1 (stereo unspecified)	ALDH1A1 block 11µM
CCOC(=O)c1ccc(N2C(=O)CC(N3CCOCC3)C2=O)cc1 (stereo unspecified)	ALDH1A1 block 25.1µM
O=C(Nc1ccc2sccc2c1)c1cccc(N2C(=O)CCC2=O)c1	none (no result: HPGD block)
Cc1c(C(=O)N2CCC(C)CC2)sc2ncnc(N(C)c3ccccc3)c12	JMJD2E inh inconclusive, HTT aggregate 20µM, HPGD block 8.9µM, ALDH1A1 block inconclusive
CCCOc1ccc(C(=O)CCN2CCCCC2)cc1	ALDH1A1 block 0.056µM
CC1CCc2c(sc3nc(SCc4nc(-c5ccccc5)no4)n(C)c(=O)c23)C1 (stereo unspecified)	none (no result: JMJD2E inh, CBFb-RUNX1 inh, HTT aggregate, HPGD block, ALDH1A1 block)
O=C1CC(N2CCCCC2)C(=O)N1c1ccccc1 (stereo unspecified)	ALDH1A1 block inconclusive
CCc1nc(SCc2ccc(F)cc2)n[nH]1	none (no result: HPGD block)
Cc1ccc(OC(=O)Nc2ccccc2)cc1	none (no result: HPGD block)
CCOC(=O)C1=C(NC#N)OC(C)=C(C)C1c1ccc(O)cc1 (stereo unspecified)	JMJD2E inh inconclusive, ALDH1A1 block 22µM
CCOc1ccc(NC(=O)C2CCN(c3nnnn3-c3ccccc3)CC2)cc1	ALDH1A1 block 12.6µM
CC(/C=C/c1ccco1)=N\NC(=O)CNc1ccc2ccccc2c1	JMJD2E inh inconclusive, ALDH1A1 block 7.9µM (no result: HPGD block)
O=C(CSc1nc2ccccc2c(=O)[nH]1)N1CCCCC1	HPGD block 15.8µM, ALDH1A1 block inconclusive
CC(=O)Oc1ccc(N2C(=O)CC(N3CCOCC3)C2=O)cc1 (stereo unspecified)	ALDH1A1 block 31.6µM
O=C(NCc1ccccc1)c1ccc(OC2CSC2)cc1	none
O=C1c2cccc3cccc(c23)C(=O)N1Nc1ccccc1	ALDH1A1 block 25.1µM (no result: HPGD block)
CCN(CC)C1=CC2=CC(=C(C#N)C#N)CCC2CC1 (stereo unspecified)	HTT aggregate 0.1µM, ALDH1A1 block 2.2µM

Assay outcomes (PubChem)
